Compounds without any hit were thinned out: in the full panel of roughly 79,000, 15% have a hit. Activity calls are given as the source filed them. Rule as the data show it: active = growth inhibition above about 70%; inactive = the rest.
Legend:
[1] = NCI Yeast Anticancer Drug Screen. Data for the rad50 strain (AID 155);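 also: 0% = growth of vehicle-only cultures of the same strain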; settings: S. cerevisiae rad50 strain growth inhibition; at 50.0 µM; stronger effect = higher value
Method in brief: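 Relative growth inhibition (compound vs vehicle) was measured in yeast with a defined repair-gene alteration.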

[2] = NCI Yeast Anticancer Drug Screen. Data for the mec2-1 strain (AID 157); settings: S. cerevisiae mec2-1 strain, at 50.0 µM, stronger effect = higher value
Method in brief: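 Growth inhibition is read against vehicle-treated controls after compound exposure of the mec2-1 yeast strain, which is defective in DNA damage repair or cell cycle control.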

[3] = NCI Yeast Anticancer Drug Screen. Data for the sgs1 mgt1 strain (AID 161);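 also: 0% = growth of cultures given vehicle only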; settings: S. cerevisiae sgs1 mgt1 strain, at 50.0 µM, stronger effect = higher value
Method in brief: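 This yeast growth screen uses a strain with defined DNA-repair lesions; compound-treated growth is compared with vehicle-treated growth.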

[4] = NCI Yeast Anticancer Drug Screen. Data for the cln2 rad14 strain (AID 165);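 also: 0% = growth equal to vehicle treated cultures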; settings: S. cerevisiae cln2 rad14 strain, at 50.0 µM, stronger effect = higher value
Method in brief: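 Growth inhibition, relative to vehicle-treated controls, is the read-out. The test organism is a yeast strain with defined genetic alterations, cln2 rad14.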

[5] = NCI Yeast Anticancer Drug Screen. Data for the bub3 strain (AID 167); settings: S. cerevisiae bub3 mutant strain, at 50.0 µM, stronger effect = higher value
Method in brief: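 Screening used yeast with an engineered genetic alteration affecting cell cycle control. Compound-exposed cultures were compared with vehicle cultures, and reduced growth was taken as inhibition.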

[6] = NCI Yeast Anticancer Drug Screen. Data for the mlh1 rad18 strain (AID 175); settings: S. cerevisiae mlh1 rad18 strain growth inhibition; at 50.0 µM; stronger effect = higher value
Method in brief: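 Cells of a genetically altered yeast strain, deficient in DNA damage repair, were treated with compound. Their growth was then compared with that of vehicle-treated cultures to give inhibition.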

Measured: growth inhibition

CC(CS)CS
inactive: [1] 6.85% | [2] -0.5% | [3] 6.95% | [4] -8.75% | [5] -0.8% | [6] 37%

CCCCCCCCCCCCCCCCCC(CCCCCCCC)CCCCCCCC
inactive: [1] -5.15% | [2] 0.65% | [3] -30.8% | [4] 3.3% | [5] 0.25% | [6] 23.6%

O=[N+]([O-])c1cc(Br)c(F)cc1F
inactive: [1] -22.2% | [2] 4.85% | [3] -5.2% | [4] -32.2% | [5] -2.55% | [6] 31.1%

CC1(C)OC(=O)c2c(cc(N3CCOCC3)oc2=O)O1
inactive: [1] 3.35% | [2] -2.9% | [3] 1.35% | [4] 9.55% | [5] 11.1% | [6] -1.25%

CCCCNc1ccccc1
inactive: [1] 30.4% | [2] 6.3% | [3] 28.8% | [4] -21% | [5] -6.25% | [6] 42.5%

Cc1n(CC(=O)c2ccccc2)nc2sc(N)n[n+]12
inactive: [1] -50% | [2] -23.9% | [3] -68% | [4] -18.2% | [5] -14.8% | [6] -20.9%

O=C(NCCCNCCCCNCCCNC(=O)C(F)(F)F)C(F)(F)F
inactive: [1] 5.05% | [2] -0.9% | [3] 6.6% | [4] -8.45% | [5] 4.25% | [6] 3.3%

NCCNc1ncnc2ccccc12
inactive: [1] -13.1% | [2] 16.1% | [3] -1.75% | [4] -11.6% | [5] -1.35% | [6] -5.2%

CCCCCCCCCCCCCCCCS
inactive: [1] -2.15% | [2] -16.4% | [3] 17.6% | [4] -6.6% | [5] 6.6% | [6] -4.8%

Cc1cc(C)c2c(SCc3ccc(Cl)cc3Cl)nc(N)nc2n1
inactive: [1] 31.8% | [2] 12.3% | [3] 45.9% | [4] -27.9% | [5] 7.1% | [6] 44.8%

NC(N)=N/N=C1/C(=O)N(C2CCCCCC2)C(=O)C1C(=O)NC1CCCCCC1 (configuration not stated)
inactive: [1] 35.8% | [2] 5.3% | [3] 14.9% | [4] 23.9% | [5] 6.4% | [6] 28.1%

CN(C)C(=O)Nc1cccc(OC(=O)NC2CCCCCCC2)c1
inactive: [1] 2.65% | [2] 28.3% | [3] 29.2% | [4] 3.95% | [5] 34.4% | [6] 19.6%

CC(C)=CCC1=C(O)[C@@](O)(CC=C(C)C)C(=O)C(C(=O)CC(C)C)=C1O
inactive: [1] 28.2% | [2] 7.95% | [3] 31.7% | [4] 26.4% | [5] 35.2% | [6] 29.6%

COc1ccc(C2C3=C(CCCC3=O)OC3=C2C(=O)CCC3)cc1
inactive: [1] -6.85% | [2] 1.4% | [3] -16.2% | [4] -17.2% | [5] 9.65% | [6] 12.7%

O=c1cc2c(n[nH]1)CCCC2
inactive: [1] 8.85% | [2] 4.55% | [3] 2.55% | [4] 16.9% | [5] -0.75% | [6] 11.4%

Cc1ccc(S(=O)(=O)N2CCN(S(=O)(=O)c3ccc(C)cc3)CCN(S(=O)(=O)c3ccc(C)cc3)Cc3cc(Br)c(Br)cc3CN(S(=O)(=O)c3ccc(C)cc3)CC2)cc1
inactive: [1] -24.1% | [2] -6.05% | [3] -23.3% | [4] 17.6% | [5] -3.1% | [6] -10.3%

CCOC(=O)[C@H]1Nc2ccc(Cl)cc2[C@H]2c3ccccc3O[C@H]21
inactive: [1] 4.85% | [2] -22.3% | [3] -23.1% | [4] 8.35% | [5] -19.7% | [6] -19.4%

O=C(O)c1c[nH]c2c(ccc3[nH]cc(C(=O)O)c(=O)c32)c1=O
inactive: [1] -14.1% | [2] -36.4% | [3] -33.2% | [4] -32.2% | [5] -40.7% | [6] -13.6%

CC(C)(C)N1CCC(=O)C1=O
inactive: [1] 23.8% | [2] 22.9% | [3] 1.85% | [4] 7.85% | [5] 5.85% | [6] 17.8%

CC(=O)OCC1OC(n2c(C)c(N=Nc3ccccc3)c(C)c(C#N)c2=S)C(OC(C)=O)C(OC(C)=O)C1OC(C)=O (configuration not stated)
inactive: [1] -17.7% | [2] -17.6% | [3] -1.7% | [4] -1% | [5] -10.3% | [6] 14.8%

O=[N+]([O-])c1ccc2[nH]c(-c3ccccc3)cc2c1
inactive: [1] 5.2% | [2] 10.8% | [3] -3.6% | [4] 7.3% | [5] -2.2% | [6] 18.9%

Cc1c(O)c(=O)ccn1CCN
inactive: [1] 5.65% | [2] -8.35% | [3] 2.6% | [4] -34% | [5] -9.7% | [6] 5.8%

COc1ccc(/C=N/Nc2ccc(S(=O)(=O)O)cc2)cc1
inactive: [1] 5.45% | [2] -12.6% | [3] -18.7% | [4] -6.45% | [5] -21.2% | [6] 13.2%

COc1ccc(NC(=O)C2C(=O)N(c3ccc(OC)cc3)C(=O)/C2=N\NC(N)=O)cc1 (configuration not stated)
inactive: [1] -8.9% | [2] -24.9% | [3] -48% | [4] 11.1% | [5] -9.6% | [6] -18.2%

N#Cc1cc2c(cc1C#N)/C(=N\c1cccc(N)n1)N=C2Nc1cccc(N)n1
inactive: [1] 6.1% | [2] 19.1% | [3] 0.2% | [4] 1.25% | [5] 5.8% | [6] 22%

CC1(C)N=C(N)N=C(N)N1c1ccc(C(F)(F)F)cc1
inactive: [1] 4.15% | [2] 10.1% | [3] 7.85% | [4] -0.5% | [5] 49% | [6] 29.4%

CC(O)c1cccc(NC(=O)Nc2ccc(Cl)c(Cl)c2)c1 (configuration not stated)
inactive: [1] 12% | [3] 70% | [4] 1.15% | [5] 43.8% | [6] 54.5%
active: [2] 83.4%

CC1(C)/C(=N\NC(N)=O)C2CCC1C2 (configuration not stated)
inactive: [1] -19.9% | [2] -25.6% | [3] 2.65% | [4] -4.05% | [5] -11.6% | [6] -16.9%

Cc1cccc(C(=O)c2ccccc2Cc2cccc3ccccc23)c1C
inactive: [1] 5.1% | [2] -6.8% | [3] 7.2% | [4] -6.45% | [5] 9.5% | [6] -15.5%

COc1cccc(C(=O)O)c1Cc1cccc2ccccc12
inactive: [1] 1.25% | [2] -6.7% | [3] 10.3% | [4] 27.2% | [5] -0.4% | [6] 25.1%

COc1ccc(Cc2cc(OC)c(OC)c(OC)c2)cc1O
inactive: [1] 2.2% | [2] 11.4% | [3] -16.4% | [4] -22.1% | [5] 19.9% | [6] -21.2%

CC1(C)OC2OC(CNC(=O)c3ccccc3)C(O)C2O1 (configuration not stated)
inactive: [1] -9.05% | [2] -4.4% | [3] 3.05% | [4] -3.1% | [5] -10.3% | [6] -18.8%

N#CC(c1ccccc1)c1ccccn1 (configuration not stated)
inactive: [1] 5.9% | [2] 8.35% | [3] 8.75% | [4] -9.2% | [5] 5.5% | [6] 2.75%

CCN(CC)C1Oc2cc3c(cc2C(c2cccc(OC)c2O)C1C)OCO3 (configuration not stated)
inactive: [1] 21.1% | [2] -0.15% | [3] 22.8% | [4] 21.7% | [5] 15.2% | [6] -1.4%

CC(C)CCCC(C)[C@H]1CC[C@H]2[C@@H]3CC[C@H]4C[C@@H](CCC=C(c5cc(Cl)c(O)c(C(=O)OC(C)C)c5)c5cc(Cl)c(O)c(C(=O)OC(C)C)c5)CC[C@]4(C)[C@H]3CC[C@]12C (some centres not stated)
inactive: [1] 17.7% | [2] 9.05% | [3] 23.1% | [4] 18.7% | [5] 11.5% | [6] -32.5%

Cc1ccc(Nc2nc(=O)[nH]c(=O)[nH]2)cc1N
inactive: [1] -11.7% | [2] 1.65% | [3] 20.3% | [4] 11.7% | [5] 27.1% | [6] -54.5%

CN(C)c1ccc(/C=c2\sc3nc4ccccc4n3c2=O)cc1
inactive: [1] -8.75% | [2] -32.3% | [3] -13.1% | [4] -15.3% | [5] -16.5% | [6] -21.4%
